The supplement of paper PMC7156485
A number with no mark means an inactive call.

test system: TDF; experiment: H1.0 immunofluorescence intensity relative to DMSO (% of DMSO); higher = stronger H1.0 induction, active = 120 or more; conditions: concentration: 10 µM; 24 h
In short: (§1)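 In 384-well plates holding 800 HCC1569 or TDF cells per well in RPMI with 10% FBS, compounds were tested at 10 µM for 24 h at 37 °C in triplicate. Fixation used 3.7% formaldehyde. Staining used a rabbit anti-H1.0 antibody with an AlexaFluor 647 secondary, plus DAPI. Each value, H1.0 nuclear intensity or cell number, is a median of replicates shown as percent of the plate control, and HCC1569 values were smoothed for positional effects.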
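Further: TDF is a line of transformed human dermal fibroblasts of mesenchymal origin.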

| Compound | H1.0 immunofluorescence intensity |
| --- | --- |
| CCC(C)n1ncn(-c2ccc(N3CCN(c4ccc(OCC5COC(Cn6cncn6)(c6ccc(Cl)cc6Cl)O5)cc4)CC3)cc2)c1=O (stereo unspecified) [Itraconazole] | 108 |
| CCN(c1nc(N)c(C(=O)N=C(N)N)nc1Cl)C(C)C [5-(N-Ethyl-N-isopropyl)amiloride] | 97.2 |
| CC(C)[N+]1(C)C2CCC1CC(OC(=O)C(CO)c1ccccc1)C2.[Br-] (stereo unspecified) [Ipratropium.Br] | 91.5 |
| COc1c2c(nc3ccccc13)OC(C(C)(O)CO)C2 (stereo unspecified) [Dubinidine] | 96.1 |
| COc1cccc2c1C1CN(CCCCn3c(=O)[nH]c4c(sc5ncc(-c6ccccc6)nc54)c3=O)CC1CO2.Cl (stereo unspecified) [Fiduxosin hydrochloride] | 102 |
| COc1ccc(C=Cc2cc(OC)cc(=O)o2)cc1 [Yangonin] | 104 |

test system: HCC1569; experiment: H1.0 immunofluorescence intensity relative to DMSO (% of DMSO); higher = stronger H1.0 induction, active = 140 or more; conditions: concentration: 10 µM; 24 h
In short: as §1

| Compound | H1.0 immunofluorescence intensity |
| --- | --- |
| CC[N+](CC)(CC)CCOc1cccc(OCC[N+](CC)(CC)CC)c1OCC[N+](CC)(CC)CC.[I-].[I-].[I-] [Gallamine triethiodide] | 123 |
| O=C1CN(N=Cc2ccc(-c3ccc([N+](=O)[O-])cc3)o2)C(=O)[N-]1.[Na+] [Dantrolene sodium] | 102 |
| CC(=O)C1(O)CCC2C3CCC4=CC(=O)CCC4(C)C3CCC21C (stereo unspecified) [17- Hydroxyprogesterone] | 104 |
| Cc1cc(O)c2c(c1)C(=O)c1cc(O)cc(O)c1C2=O [Emodin] | 89.8 |
| COc1cc2ncnc(Nc3cccc(Cl)c3)c2cc1OC | 111 |
| Cc1ccc(F)c(NC(=O)Nc2ccc(-c3cccc4[nH]nc(N)c34)cc2)c1 | 101 |
| CC1CNCCN1S(=O)(=O)c1cccc2cnccc12.Cl.Cl (stereo unspecified) | 83 |
| CN(C)CCCn1cc(C2=C(c3c[nH]c4ccccc34)C(=O)NC2=O)c2ccccc21 [Bisindolylmaleimide I] | 131 |
| COC1C(OC(N)=O)C(O)C(Oc2ccc3c(O)c(NC(=O)c4ccc(O)c(CC=C(C)C)c4)c(=O)oc3c2C)OC1(C)C.[Na+] (stereo unspecified) [Novobiocin.Na] | 103 |
| COc1ccc2nc(S(=O)Cc3ncc(C)c(OC)c3C)[nH]c2c1 (stereo unspecified) [Omeprazole] | 111 |
| COc1ccc(S(=O)(=O)Nc2cc(Cl)cc(Cl)c2OC)cc1N1CCNCC1.Cl | 99.9 |
| CC(C)(C)c1ccc(S(=O)(=O)Nc2ccc(-n3ccnc3)cc2)cc1 [Stem-Cell Factor/c-Kit Inhibitor, ISCK03] | 99.6 |
| Cl.Fc1ccc(C(OCCCc2cnc[nH]2)c2ccc(F)cc2)cc1 | 99.8 |
| CCCCCC=CCC=CCC=CCCCCCCC(=O)O [Dihomo-γ-linolenic acid] | 97.7 |
| CCCCOC(=O)NC(=O)C1c2ccccc2Oc2ccccc21 [butyl 9H-xanthen-9-ylcarbonylcarbamate] | 107 |
| O=c1c(-c2ccc(O)cc2)coc2cc(OC3OC(CO)C(O)C(O)C3O)ccc12 (stereo unspecified) [Daidzin] | 89.9 |
| COc1ccc2c3c1OC1CC(O)C=CC31CCN(C)C2 (stereo unspecified) [Galanthamine] | 94.8 |
| O=C(O)c1cc(N(Cc2ccccc2O)Cc2cc(O)ccc2O)ccc1O [Lavendustin A] | 97.9 |

| Compound | H1.0 immunofluorescence intensity |
| --- | --- |
| COc1cc2c3cc1Oc1cc(ccc1O)CC1c4c(cc(OC)c(O)c4Oc4ccc(cc4)CC3N(C)CC2)CC[N+]1(C)C (single isomer, unassigned; (+)) [(+)-Tubocurarine chloride] | 89.2 |
| COc1ccc(C=C2c3ccccc3C(=O)c3ccccc32)cc1O [10-(3-hydroxy-4-methoxybenzylidene)-9(10H)-anthracenone] | 207 (active) |
| O=c1c(-c2ccc(O)cc2)coc2cc(O)ccc12 [Daidzein] | 94.6 |
| NC(=S)NCCCC(N)C(=O)O (stereo unspecified) [Thiocitrulline] | 95.7 |
| CN(C)CCC(c1ccc(Cl)cc1)c1ccccn1.O=C(O)C=CC(=O)O (racemic) | 94.5 |
| CCCCCC=CCC(O)C=CC=CC=CC(O)CCCC(=O)O [5(S),12(S)-DIHETE all trans] | 95 |
| CN(C)c1ccc(O)c2c1CC1CC3C(N(C)C)C(=O)C(C(N)=O)=C(O)C3(O)C(=O)C1=C2O.Cl (stereo unspecified) [Minocycline hydrochloride] | 100 |
| Cl.NCCCC(N)(C(=O)O)C(F)F (racemic) [DL-alpha-Difluoromethylornithine hydrochloride] | 92.7 |
| COc1cccc2c1C(=O)c1c(O)c3c(c(O)c1C2=O)CC(O)(C(=O)CO)CC3OC1CC(N)C(O)C(C)O1.Cl (stereo unspecified) [Doxorubicin.HCl] | 1430 (active) |
| CCn1cc(C(=O)O)c(=O)c2cc(F)c(N3CCNCC3)nc21 [Enoxacin] | 106 |
| NC(=O)c1ncn(C2OC(CO)C(O)C2O)c1O (stereo unspecified) [Mizoribine] | 89.3 |
| CCC(C)n1ncn(-c2ccc(N3CCN(c4ccc(OCC5COC(Cn6cncn6)(c6ccc(Cl)cc6Cl)O5)cc4)CC3)cc2)c1=O (stereo unspecified) [Itraconazole] | 149 (active) |
| CCN(c1nc(N)c(C(=O)N=C(N)N)nc1Cl)C(C)C [5-(N-Ethyl-N-isopropyl)amiloride] | 91 |
| CC(C)[N+]1(C)C2CCC1CC(OC(=O)C(CO)c1ccccc1)C2.[Br-] (stereo unspecified) [Ipratropium.Br] | 110 |
| COc1c2c(nc3ccccc13)OC(C(C)(O)CO)C2 (stereo unspecified) [Dubinidine] | 106 |
| COc1cccc2c1C1CN(CCCCn3c(=O)[nH]c4c(sc5ncc(-c6ccccc6)nc54)c3=O)CC1CO2.Cl (stereo unspecified) [Fiduxosin hydrochloride] | 116 |
| COc1ccc(C=Cc2cc(OC)cc(=O)o2)cc1 [Yangonin] | 100 |
